High-throughput results (PubChem)
AmpC nodet inh: AmpC beta-lactamase inhibition, detergent-free assay; AmpC nitrocefin hydrolysis, absorbance 480 nm, no detergent; 1.8% of 71,000 active; P00811; Potency, µM (top dose mostly 28.7 µM); AID 585
Target sequence (P00811 whole entry, looked up): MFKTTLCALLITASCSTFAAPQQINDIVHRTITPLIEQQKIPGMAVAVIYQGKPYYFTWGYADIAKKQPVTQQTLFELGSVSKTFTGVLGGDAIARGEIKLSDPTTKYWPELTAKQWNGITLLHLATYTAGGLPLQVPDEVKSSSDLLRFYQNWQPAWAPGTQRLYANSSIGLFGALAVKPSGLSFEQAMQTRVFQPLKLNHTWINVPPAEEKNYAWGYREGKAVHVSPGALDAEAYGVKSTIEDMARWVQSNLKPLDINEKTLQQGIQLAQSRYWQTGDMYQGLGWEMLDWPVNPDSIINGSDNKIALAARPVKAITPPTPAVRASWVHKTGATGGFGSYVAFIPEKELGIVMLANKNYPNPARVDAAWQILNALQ
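Enzyme, pH 7.0 phosphate. Compound titrations were pre-incubated with AmpC for 15 min at room temperature before nitrocefin (stock 800 uM) addition; product formation was recorded at 480 nm every 20 s for 4 min.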
Prx2 Sm inh: inhibitors of Schistosoma mansoni peroxiredoxin 2; S. mansoni Prx2 activity coupled to TGR/GSH (TGR is thioredoxin glutathione reductase), NADPH fluorescence loss, qHTS; Potency, µM; 0.07% of 65,000 active; AID 448
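qHTS, coupled TGR/Prx2 format; 15 min compound preincubation at RT; reaction started with H2O2 (2.5 mM aliquot); kinetic NADPH fluorescence decrease, ex 365/em 450 nm.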
AmpC inh det: inhibitors of E. coli AmpC beta-lactamase with detergent. P00811. 0.09% of 71,000 active. Potency, µM (top dose mostly 28.7 µM). purified AmpC, nitrocefin hydrolysis with detergent; active = well fitted curve in the direction sought with a large enough effect; inconclusive = small, poorly fitted or top-dose-only effect
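E. coli AmpC (5.3 nM) in 20 mM phosphate pH 7.0 with 0.01% Triton X-100, preincubated 15 min RT with compound; nitrocefin (2 uL of 800 uM stock) hydrolysis followed by 480 nm absorbance every 20 s over 4 min.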
LT uptake inh: blocks cellular internalization of anthrax lethal toxin | AID 912 | Potency, µM (highest dose often 40 µM), most hits filed as inhibitors | Cells, anthrax lethal toxin internalization, FRET ratio (460/530) | 0.67% of 70,000 active; note: nearly all actives have a fitted effect of over 50% in size
Large screens that a line does not name were inactive; ! = a repeat was not active; [ ] = remark or other dose. In the library only some 2.4% were active in any assay of this set; here they are far more common. Unless noted, calls come from the whole dose curve.

c1ccc(C2CC(c3ccccc3)n3ncnc3N2)cc1 (stereo not drawn)	none
Cc1cc(C(=O)N[C@H](c2ccccc2)[C@@]2(C)C[C@@H]2[C@@H](C)C(=O)Nc2ccc3ccccc3c2)n(C)n1	LT uptake inh 10µM
COc1ccccc1-c1nnc(SCC(=O)Nc2c(Cl)cccc2Cl)o1	none
COc1ccc(-c2cc3ccccc3n2CC(O)CN2CCOCC2)cc1 (stereo not drawn)	none
CC(=O)c1ccccc1[N+](=O)[O-]	none (no result: Prx2 Sm inh)
CCOC(=O)c1ccc(NC(=O)Nc2ccc(S(N)(=O)=O)cc2)cc1	none (no result: LT uptake inh)
COc1ccc(-n2c(Cc3cc(=O)[nH]c(=O)[nH]3)nnc2SCC(=O)N2CCCC2)cc1	AmpC nodet inh 4µM[single pt active]
CCN1C[C@@]2(COC(=O)c3ccccc3N3C(=O)C[C@H](C)C3=O)CC[C@H](OC)[C@@]34[C@@H]5CC6[C@@H](OC)C[C@@](O)([C@H]5[C@H]6OC)C(O)([C@@H]13)[C@@H](OC)[C@H]24	LT uptake inh inconclusive
COc1ccc(S(=O)(=O)n2nc(OC(=O)c3ccc(C)cc3)cc2N)cc1	AmpC nodet inh 13µM
C[C@H]1[C@H](C)CC[C@@]2(C(=O)O)CC[C@]3(C)C(=CC[C@H]4[C@@]5(C)C[C@@H](O)[C@H](O)[C@@](C)(CO)[C@@H]5CC[C@@]43C)[C@@H]12	none
COc1cc(OC)c(C(=O)Oc2ccc3c(c2)OCO3)cc1OC	LT uptake inh inconclusive
COc1cc(NC(=O)c2nnn(Cc3ccc(SC)cc3)c2N)cc(OC)c1	AmpC nodet inh 4µM[single pt active], LT uptake inh inconclusive
CCN(CC)CC[n+]1ccc2c(C)c3[nH]c4ccccc4c3c(C)c2c1	LT uptake inh 3.98µM
O=C(Nc1nnc(N2CCCCCC2)s1)c1cc(-c2ccc(Br)cc2)on1	AmpC nodet inh 4µM[single pt active]
CC[C@H]1CN(C)[C@H]2Cc3c([nH]c4ccccc34)C(=O)C[C@H]1[C@H]2C(=O)OC	none
COc1ccc(CNc2ccnc(-c3ccc(N(C)C)cc3)n2)c(OC)c1	none
Cc1cc(NS(=O)(=O)c2ccc(NC(=O)COc3ccccc3C(C)C)cc2)no1	AmpC nodet inh 4µM[single pt active]
CCOC(=O)N1CCN(c2c(-c3ccc(C)c(C)c3)c(=O)c2=O)CC1	none
COc1ccc(S(=O)(=O)Cc2ccc(C(=O)N3CCN(c4ccc(Cl)cc4)CC3)o2)cc1	LT uptake inh 13µM
COC(=O)NC(c1ccco1)[C@]1(C(C)=O)CCCC1=O (stereo partly drawn)	none (no result: AmpC nodet inh, Prx2 Sm inh, AmpC inh det)
Cc1nc2ccc(S(=O)(=O)NC(C(=O)NC3CCCC3)C(C)C)cc2s1 (stereo not drawn)	AmpC nodet inh 3.98µM[single pt active]
CCCN1CCN(CCCNC(=O)Cn2nc(-c3ccc(Cl)cc3)ccc2=O)CC1	LT uptake inh inconclusive
CCN(CC)c1ccc(C(=O)Nc2cccc(F)c2)cc1	LT uptake inh 10µM
Cn1cccc1C(=O)Nc1nc(-c2ccccn2)cs1	none
C[C@@H](C(=O)Nc1ccc2ccccc2c1)[C@@H]1C[C@@]1(C)[C@@H](NS(=O)(=O)c1ccccc1)c1ccccc1	LT uptake inh inconclusive
O=C1CCc2cc(S(=O)(=O)NC(Cc3ccccc3)C(=O)NC3CCCCC3)ccc2N1 (stereo not drawn)	AmpC nodet inh 4µM[single pt active]
c1ccc(C(NCCNC(c2ccccc2)c2ccccc2)c2ccccc2)cc1	LT uptake inh 10µM (no result: AmpC nodet inh, Prx2 Sm inh, AmpC inh det)
COc1cccc(-c2nc(NCc3ccccc3)c3ccccc3n2)c1	none
NC(=O)c1cccc(S(=O)(=O)N2CC(c3ccccc3)CC2=O)c1 (stereo not drawn)	AmpC nodet inh 3.98µM[single pt active]
CCC(C)NC(=O)C1c2ccccc2C(=O)N1Cc1ccccc1OC (stereo not drawn)	none
CC[N+](CC)(CC)CCOc1cccc(OCC[N+](CC)(CC)CC)c1OCC[N+](CC)(CC)CC	AmpC nodet inh 13µM!, Prx2 Sm inh inconclusive
COc1ccccc1N1CCN(c2cc(=O)n(-c3ccc(Br)cc3)c(=O)[nH]2)CC1	AmpC nodet inh 16µM[single pt active]
CCOC(=O)OCC1OC(c2ccccc2)C=CC1Oc1cccc(N(C)C)c1 (stereo not drawn)	none (no result: AmpC nodet inh, Prx2 Sm inh, AmpC inh det)
CCC(=O)/C=C/C1C(C)=CCCC1(C)C (stereo not drawn)	none (no result: Prx2 Sm inh)
O=C1CCn2nc(-c3ccc(Cl)cc3)cc2N1	AmpC nodet inh 3.98µM[single pt active]
C[C@@H](C(=O)O)c1cccc(C(=O)c2ccccc2)c1	LT uptake inh inconclusive
CCCCN(C)C(=O)C(Cc1ccccc1)NS(=O)(=O)c1ccc2c(c1)CCC(=O)N2 (stereo not drawn)	AmpC nodet inh 4µM[single pt active]
O=C(Nc1nc(-c2ccc(Cl)s2)cs1)c1cccs1	AmpC nodet inh inconclusive, LT uptake inh inconclusive
COc1ccc(CC(=O)Nc2cccc(-c3nnc(-c4ccccc4)o3)c2)cc1OC	LT uptake inh 10µM
CCCNC(=O)OC[C@@H]1O[C@H](CCO/N=C\C[C@H]2C=C[C@H](OC(C)=O)[C@@H](COC(C)=O)O2)C=C[C@@H]1Oc1ccc(OC)cc1	none (no result: AmpC nodet inh, Prx2 Sm inh, AmpC inh det)
COC(=O)c1cc(-c2ccc(OC)c(OC)c2)on1	none
O=C(O)CCc1c2ccc(=O)c(O)c-2oc2c(O)c(O)ccc12	AmpC nodet inh 2.5µM
CCCC/C(C)=C/[C@@H](NP(=O)(c1ccccc1)c1ccccc1)c1ccccc1	LT uptake inh 10µM (no result: Prx2 Sm inh)
